# Laboratory results taken from PubChem BioAssay AID1347413 (National Center for Advancing Translational Sciences (NCATS), 2020).
# Calls of active or inactive are those of the source. Calls come from the whole dose curve; as a rule, active = well fitted curve in the direction sought with a large enough effect; inactive = no such curve, though single readings can be large or run the other way.
# Experiment: qHTS to identify inhibitors of the type 1 interferon - major histocompatibility complex class I in skeletal muscle: tertiary screen by RT-qPCR, retest select compounds
# Conditions: C25cl48 myoblasts, IFN-beta, HLA-B RT-qPCR, 24 h
# Description: Assay Submitter (PI): Travis B. Kinder Ph.D. & James Inglese Ph.D. Assay Development and Screening Technology Laboratory (ADST) National Center for Advancing Translational Sciences (NCATS), Rockville, MD National Institute of Health (NIH), Bethesda, Maryland Idiopathic inflammatory myopathies, collectively referred to as myositis, are a group of rare autoimmune diseases characterized by skeletal muscle inflammation, weakness, and usually accompanied by systemic pathologies of the skin, lungs, or vasculature. Current immunosuppressive therapies and glucocorticoids are often not curative and are accompanied by harsh side effects, especially in children with juvenile myositis. We initiated a drug repurposing and development program to identify more targeted, less toxic therapeutics to treat myositis. Although its cause is not known, muscle from a subset of patients have an abundance of the inflammatory type 1 interferon (IFN) and a down-stream product major histocompatibility complex class I (MHC class I), which are both thought to contribute to damage and weakness. We conducted quantitative high throughput screening (qHTS) on 6,576 compounds (4,679 unique) through a series of cell-based assays to identify those that inhibit the IFN-stimulated expression of MHC class I in muscle precursor cells (myoblasts). […]
compound,measurement,value
CC(C)[C@]12O[C@H]1[C@@H]1O[C@@]13[C@@]1(C)CCC4=C(COC4=O)[C@@H]1C[C@@H]1O[C@@]13C2=O,Potency,654 nM (active)
